Compounds with a hit are over-represented: about 2.4% of the library has one in this group of screens.
D2 PAM-1: human D2 receptor positive allosteric modulation. DiscoveRx D2 beta-arrestin cells, luminescence, 90 min; 100% = 57 uM dopamine signal. potentiation, % (test concentration not listed). hit rate 0.23% among 360,000. AID 624464; in the data active means potentiation above about 50%; inconclusive means mostly about 30% to 49%
Target sequence (P14416 whole entry, looked up): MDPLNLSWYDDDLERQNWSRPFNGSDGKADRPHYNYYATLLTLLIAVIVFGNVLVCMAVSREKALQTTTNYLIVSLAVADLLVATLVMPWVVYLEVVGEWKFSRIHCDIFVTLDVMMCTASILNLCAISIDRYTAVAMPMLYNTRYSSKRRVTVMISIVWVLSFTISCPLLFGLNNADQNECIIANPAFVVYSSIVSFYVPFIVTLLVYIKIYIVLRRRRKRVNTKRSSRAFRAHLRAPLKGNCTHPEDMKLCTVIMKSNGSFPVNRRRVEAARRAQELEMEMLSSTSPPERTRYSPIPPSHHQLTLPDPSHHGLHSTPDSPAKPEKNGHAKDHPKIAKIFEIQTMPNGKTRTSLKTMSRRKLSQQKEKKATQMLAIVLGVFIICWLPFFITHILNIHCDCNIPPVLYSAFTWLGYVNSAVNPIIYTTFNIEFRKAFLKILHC
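D2 cells co-treated with compound plus 50 nM dopamine (EC20) for 90 min at 37 deg C to detect potentiation. Beta-arrestin recruitment was read as enzyme-fragment luminescence after 1 h at ambient temperature. Full response was set by 57 uM dopamine.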
D2 ag-1: human D2 receptor agonism in beta-arrestin assay. P14416. DiscoveRx PathHunter D2 beta-arrestin, luminescence, 90 min; 100% = 57 uM dopamine signal. activation, % (test concentration not listed). hit rate 0.084% among 360,000. AID 624465; in the data active means activation above about 40%; inconclusive means between about 15% and that limit
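DiscoveRx PathHunter D2 beta-arrestin cells (2,100/well) attached overnight, then compound-stimulated 90 min at 37 C in HBSS/10 mM HEPES/0.1% Tween-20 buffer; beta-galactosidase complementation read by luminescence after 1 h at ambient temperature. Dopamine 57 uM final (EC100) as control.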
D2 antagonist: antagonizes the human D2 dopamine receptor; P14416; HEK293 TREx D2 cells, calcium flux, dopamine EC80; inhibition, % at 10 µM; hit rate 2% among 340,000; AID 485344; in the data active means inhibition above about 30%; inactive means below that, where a call was filed
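Dopamine at EC80 is the agonist stimulus; test compounds precede it by 180 s. Calcium flux read kinetically in a force-coupled, inducible HEK293 T-REx D2 cell line.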
D2 ag-2: activates the human D2 dopamine receptor | AID 485358 | hit rate 0.53% among 340,000 | HEK293 T-REx D2 cells, calcium flux agonist mode | activation, % at 2 µM | P14416;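 active means activation over 3 SD above normal in the single-dose calcium agonist read, cut at about 30% in these data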
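Agonism scored from kinetic calcium signal (1 read/sec, 180 s) following compound pin transfer, after a 10 s baseline. Cells: HEK293 Trex line expressing inducible D2 receptor coupled to calcium, dye-loaded after overnight culture at 30 C.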
D2 PAM-2: positively modulates the human D2 dopamine receptor allosterically; P14416; HEK293 T-REx D2, calcium flux, EC20 dopamine potentiation; potentiation, % at 10 µM; hit rate 0.34% among 340,000; AID 485347;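 active means potentiation over 3 SD above the plate norm, cut at about 30% in these data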
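Tetracycline-induced HEK293 T-REx cells force-coupled to calcium signalling expressed D2; compounds were pin-added after a 10 s baseline, read kinetically 180 s, then an EC20 dopamine challenge followed with a further 180 s calcium read.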
Numbers stand for hits; . = inactive; ? = inconclusive; / = no result given; ! = not active in a repeat.

SMILES | D2 PAM-1 | D2 ag-1 | D2 antagonist | D2 ag-2 | D2 PAM-2
O/C=c1\ccc2cccc3nc(C(F)(F)F)nc1c23 | . | . | . | . | .
Cn1cc(S(=O)(=O)CC(=O)Nc2ccc(Br)cc2)c2ccccc21 | . | . | 39.2 | . | .
O=C(COC(=O)c1ccc(F)cc1F)NC1CC1 | . | . | 31 | . | .
CN(C)S(=O)(=O)N(CC(=O)NCCSCc1ccccc1)c1ccccc1 | . | . | . | . | 85!
CCc1cc(C(=O)OC)c(NC(=O)CC2SC(=NC)N(C)C2=O)s1 (stereo not drawn) | . | . | 63 | . | .
O=C(CSc1ccc(-c2cccnc2)nn1)Nc1ccc(F)c(F)c1 | ? | . | . | . | .
Cc1noc(C)c1CSc1nc2[nH]ncc2c(=O)n1-c1ccccc1 | . | . | . | . | 31.8
CCOc1ccc(NC(=O)CCNS(=O)(=O)c2ccc3c(c2)CCCC(=O)N3)cc1 | / | / | / | / | .
COc1ccccc1CNC(=O)C1CCN(S(=O)(=O)c2ccc(N3CCCC3=O)cc2)CC1 | . | . | 37 | . | .
C[C@H](CO)N1C[C@H](C)[C@@H](CN(C)S(C)(=O)=O)Oc2ccc(NC(=O)C3CC3)cc2C1=O | . | . | / | / | /
Cc1cc(C)c(C#N)c(N2CCCC2)n1 | . | . | . | . | .
CCOc1cc(C)ccc1OCc1nnc(SCC(=O)c2cccc([N+](=O)[O-])c2)n1CC | . | . | . | . | .
COc1ccccc1-c1ccc([C@@H]2C[C@H]3[C@H](CON3C)CN2C(=O)c2ccc(-c3ccccc3)cc2)cc1 | . | . | / | / | /
O=c1c2ccccc2nc(SCc2ccc([N+](=O)[O-])cc2)n1-c1ccccc1 | . | . | . | / | .
CSc1ccc(C(=O)C2CCCN(C(=O)c3nonc3C)C2)cc1 (stereo not drawn) | . | . | . | . | .
CC(C)N(C(=O)COC(=O)[C@@H]1CC(O)CN1S(=O)(=O)c1ccc(C(C)(C)C)cc1)C(C)C (stereo partly drawn) | . | . | 37.8 | . | .
Cc1ccc(OCCNC(=O)CCNS(=O)(=O)c2ccc(C)cc2)cc1 | . | . | 30.3 | . | .
COc1cc(NC(=O)c2cccs2)c(OC)cc1NC(=O)Nc1ccc(F)cc1 | . | . | . | . | .
Cc1ccc(C(=O)NC(=S)Nc2cccnc2Cl)cc1 | . | . | . | . | 40.1
Cc1nnc(N2CCCC(C(=O)NCCc3ccccc3)C2)c2nn(-c3ccccc3)c(C)c12 (stereo not drawn) | / | / | / | . | .
CCOc1ccc(C(CC(=O)O)NC(=O)C(c2ccccc2)c2ccccc2)cc1OC (stereo not drawn) | . | . | . | . | .
Cn1c(CNC(=O)CNC(=O)c2ccc(F)cc2)cc(=O)n(C)c1=O | . | . | . | . | .
CC(C)(C)CC(=O)Nc1cc2c3c(c1)CCC(=O)N3CCC2 | . | . | 35 | . | .
CCc1nn(CCCC(=O)NC2CCCCC2C)c(=O)c2cc3occc3n12 (stereo not drawn) | . | . | / | / | /
Cc1cc(C)n2nnnc2n1 | . | . | 38.3 | . | .
SMILES | D2 PAM-1 | D2 ag-1 | D2 antagonist | D2 ag-2 | D2 PAM-2
CC(C)(C)c1nc2c(C#N)c(-c3ccc(Cl)cc3)ccn2n1 | 67.8 | ? | . | . | .
O=C(N/N=C/c1ccc(N2CCCC2)c([N+](=O)[O-])c1)c1cccnc1 | . | . | 41 | . | .
CCOc1ccc(NC(C)=O)cc1[N+](=O)[O-] | . | . | . | . | .
COc1cc(/C=C2\SC(=S)N(CCCCC(=O)O)C2=O)ccc1OS(=O)(=O)c1ccc(C)cc1 | ? | . | 32.1 | . | .
CC(=O)N/C(=C\c1ccccc1)C(=O)OCC(=O)N(C)C1CCCCC1 | . | . | . | . | .
CN(C(=O)c1ccncc1)c1nnc(-c2ccccn2)s1 | . | . | 34.7 | . | .
O=C(NCCS(=O)(=O)N1CCCCCC1)c1ccc(F)cc1 | . | . | . | . | .
O=S(=O)(NCCS(=O)(=O)N1CCN(c2ccc(F)cc2)CC1)c1ccc(F)cc1 | . | . | / | / | /
Cc1ccc(NC(=O)CCc2nnc3ccc(N4CCC(C)CC4)nn23)nc1 | . | . | 32.0 | . | .
CCCNC(=O)C1(C)CCN(Cc2cccc(OC(=O)c3ccccc3)c2)C1 (stereo not drawn) | . | . | / | / | /
CCOc1ccc(N2CC(C(=O)N3CCCc4ccccc43)CC2=O)cc1 (stereo not drawn) | . | . | 55.8 | . | /
Cc1cc2nc(-c3ccc(NC(=O)C(C)C)cc3)oc2cc1C | . | . | 31.7 | . | .
CCC(=O)N1c2ccccc2CC1C(=O)NCc1cccc(C)c1 (stereo not drawn) | / | / | / | . | .
CCC(=O)Nc1ccc(C(=O)n2nc(C)cc2C)cc1 | . | . | . | . | .
CCOc1ccc(NC(=O)[C@@H](NC(=O)c2ccco2)C(C)C)cc1 | . | . | 39 | . | .
O=C(NCC1CCCO1)c1cc2c([nH]c3ccccc32)c(-c2cccc(Br)c2)n1 (stereo not drawn) | . | . | 34 | . | .
CCN(c1ccccc1)S(=O)(=O)c1ccc2[nH]c(=O)c(=O)[nH]c2c1 | . | . | 32.9 | . | /
O=C(N/N=C/c1cccc(Oc2ccccc2)c1)c1cc[n+]([O-])cc1 | . | . | . | . | .
CN(C(=O)c1ccc(C#N)cc1)c1nnc(-c2ccccn2)s1 | . | . | . | . | .
COc1cc(CN2CCCCCC2)cc(OC)c1 | . | . | . | . | .
CCOC(=O)C1CCCN(Cc2cccc(Oc3ccccc3)c2)C1 (stereo not drawn) | . | . | 39.5 | . | .
CC(=O)c1cccc(NC(=O)CC2SC(N3CCCCC3)=NC2=O)c1 (stereo not drawn) | . | . | 45.3 | . | .
Cc1ccc(CNc2nc3ccccc3n3nnnc23)cc1 | 52.0 | . | . | . | .
O=C(NC1CC2CCC(C1)N2Cc1ccccc1)c1ccccc1Br (stereo not drawn) | . | . | 67.5 | . | .
COc1ccc2occ(C(C)=O)c2c1 | . | . | . | . | .
SMILES | D2 PAM-1 | D2 ag-1 | D2 antagonist | D2 ag-2 | D2 PAM-2
Cc1cc(C)cc(N(C(=O)c2ccccn2)C(C(=O)NC2CCCCC2)c2ccncc2)c1 (stereo not drawn) | . | . | . | . | .
CCCCCCCCC(=O)NCCOc1ccc(OC)cc1 | . | . | . | . | .
CCOC(=O)C1CCN(S(=O)(=O)CCNC(=O)c2ccc(F)cc2)CC1 | . | . | 30.3 | . | .
CCOC(=O)C1CCCN(C(=O)c2ccccc2SCCOC)C1 (stereo not drawn) | . | . | 30 | . | .
CC(=O)NC1CC2CCCC(C1)N2CC(=O)NCc1ccc(F)cc1 (stereo not drawn) | . | . | . | . | .
O=C(c1ccco1)N1CCN(Cc2cn[nH]c2-c2ccc(F)cc2F)CC1 | . | . | . | . | .
